# Screening results as filed in PubChem BioAssay.
# PrPC surface inh – cell surface PrPC inhibition, primary TR-FRET screen; hit rate 0.43% among 370,000; P04156; AID 720596; inhibition, % at 13.8 µM; TR-FRET read-out; in the data active = inhibition above about 24%; note: 0% = median of the test wells and 100% = reference compound wells
# PfHsp40 yeast – rescue of PfHsp40-mediated yeast toxicity; growth rescue, % at 12.5 µM; S. cerevisiae expressing PfHsp40, growth rescue, ATP luminescence; hit rate 0.68% among 340,000; in the data active = growth rescue above about 28%, passing the limit was not always enough;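 note: yeast W303a lacking pdr1 and pdr3 grown in galactose medium; growth measured after three days at 30 °C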
# PrP 5UTR inh – suppresses PrP 5' UTR mRNA reporter expression. cell-based PrP 5' UTR mRNA reporter, plate reader. inhibition, % (test concentration not listed). hit rate 0.35% among 340,000. AID 488862; in the data active = inhibition above about 52%; note: 0 = median of the neutral control wells
# CCHFV vOTU inh – blocks the CCHF virus ovarian tumor domain protease | inhibition, % at 11.5 µM | hit rate 0.55% among 370,000 | CCHFV vOTU protease, Pep-AMC fluorescence; in the data active = inhibition above about 30%; note: 0% = vehicle wells with enzyme and 100% = no enzyme wells
# ugtP null kill – compounds lethal to S. aureus RN4220 ugtP deletion mutant; hit rate 0.54% among 330,000; OD600 growth, 16 h; growth inhibition, % (no concentration beside the values); in the data active = growth inhibition above about 68%;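 note: plate controls were untreated wells for no effect and antibiotic for full effect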
# Sa RN4220 lethal – kills Staphylococcus aureus RN4220. S. aureus RN4220 growth, OD600, 16 h. inhibition, % (no concentration beside the values). hit rate 0.33% among 330,000. AID 1259311; in the data active = inhibition above about 85%;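 note: plate controls were untreated cells for no effect and reference antibiotic for full effect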
# PrPC confirm – cell surface PrPC inhibition, TR-FRET confirmation; shares compounds with PrPC surface inh; cell surface PrPC level; inhibition, % at 13.8 µM; hit rate 65% among 1,500; AID 743200; in the data active = inhibition above about 25%
# LD9 cytotox – LD9 cell cytotoxicity, PrPc inhibitor counter-screen. AID 743201. inhibition, % at 13.8 µM. LD9 cells cytotoxicity, luminescence viability. shares compounds with PrPC surface inh. hit rate 29% among 1,500; in the data active = inhibition above about 9.5%
# An asterisk follows results filed as active; . = no result shown. Hits are enriched below; roughly 2.1% of the tested compounds scored in any of these assays.
SMILES,PrPC surface inh,PfHsp40 yeast,PrP 5UTR inh,CCHFV vOTU inh,ugtP null kill,Sa RN4220 lethal,PrPC confirm,LD9 cytotox
CCOCc1nc(N)nc(N)c1-c1cccc(Cl)c1,26.1*,.,.,5.8,.,.,-2.3,1.8
CCN(CC)S(=O)(=O)c1cc(C(=O)Nc2ccncc2)ccc1Cl,26.1*,-1.3,-0.8,-4.8,4.0,3.1,20.3,16.6*
CSc1ccc(C=NNc2ccc(S(=O)(=O)Nc3ccccc3C(=O)O)cc2[N+](=O)[O-])cc1,7.2,-0.2,-14.8,-0.9,40.2,1.7,.,.
CCCNC(=O)c1nnsc1S(=O)c1ccc(Cl)cc1 (stereo not drawn),90.9*,15.9,-27.5,15.2,100.1*,98.5*,15.5,95.2*
O=C(Nc1ccn(Cc2ccccc2F)n1)c1ccc(COc2ccc(Br)cc2)cc1,32.2*,1.6,-14.0,16.1,-5.7,25.8,23.5,8.1
COc1ccc(C(=O)Nc2ccc(-c3cn4ccsc4n3)cc2)cc1S(=O)(=O)N1CCOCC1,77.4*,1.3,0.4,-0.8,-13.6,-0.1,51.4*,-2.6
CN(C)S(=O)(=O)c1ccc(N2CCCC2)c(C(=O)Nc2nc3ccccc3s2)c1,60.5*,0.0,-35.7,-12.0,1.7,-1.8,60.9*,-4.9
NC(=O)CSc1nnc2n(-c3ccccc3)c(=O)c3c4c(sc3n12)CCCCC4,50.5*,0.8,-17.7,-1.9,6.2,2.8,85.8*,-5.1
CCOc1ccc(N/C(SCc2cccc([N+](=O)[O-])c2)=C(/C#N)C(N)=O)cc1,7.0,2.5,-21.6,-0.9,9.4,5.7,.,.
Cc1nc2ccccc2nc1SCC(=O)N1CCC(C)CC1,55.4*,-0.5,-7.2,15.7,-3.8,3.8,50.2*,4.7
CC1CCCN(C(=O)CSc2cnc3ccccc3n2)C1 (stereo not drawn),38.8*,-0.1,-79.6,-5.9,6.2,4.6,71.0*,-0.4
NC(=S)NN=Cc1nccc2c(C(F)(F)C(F)(F)C(F)(F)F)cccc12,28.0*,.,.,21.3,.,.,29.4*,60.3*
COc1cc(C(=O)Nc2scc(-c3ccc(C)cc3)c2C(=O)O)cc(OC)c1OC,60.5*,0.1,-24.9,15.0,-13.0,13.6,68.7*,-5.3
Cc1cc2cc(CNC(=O)c3cccs3)ccc2n1C,35.4*,-0.5,-30.1,3.9,2.3,6.2,17.4,2.6
Cc1nc2ccc(Br)cc2c2c1CC(CBr)O2 (stereo not drawn),23.4,-2.2,3.8,-8.0,2.9,11.4,.,.
Cc1csc(NC(=O)c2cc3c(C)nn(Cc4ccccc4Cl)c3s2)n1,32.8*,-1.1,-7.1,0.2,6.4,16.4,23.5,-1.1
O=C(Cc1ccccc1)OCn1nnc2ccccc2c1=O,36.9*,-1.4,-17.5,0.9,-5.7,-0.2,5.6,-0.3
CCOC(=O)c1c(-c2cc(OC)c(OC)c(OC)c2)csc1NC(=O)c1ccccc1,1.2,.,.,-3.6,.,.,.,.
Nc1cc(=O)[nH]c(SCCSc2ccccc2F)n1,1.2,-0.6,24.2,2.0,-1.6,6.0,.,.
Cc1nc(SCC(=O)NNC(=O)c2ccc(F)cc2)c2ccccc2n1,82.2*,0.0,-29.8,-0.9,9.6,2.0,100.2*,-5.7
COc1ccc(SCC(C)CN2CCC(C(C)(C)C)CCC2=O)cc1 (stereo not drawn),.,.,.,.,5.7,11.5,.,.
NS(=O)(=O)c1cccc(NC(=O)CSc2ncnc3ccccc23)c1,37.1*,0.4,-10.2,15.3,9.3,1.0,36.0*,-8.3
CCc1ccc(N2CC(C(=O)NN=Cc3cc([N+](=O)[O-])ccc3O)CC2=O)cc1 (stereo not drawn),.,.,.,.,53.8,77.5,.,.
COCc1cc(=O)[nH]c(Nc2nc3ccc(C)cc3o2)n1,31.6*,1.3,-42.1,3.9,-3.7,17.7,12.7,47.7*
Cc1c(C(c2cccc([N+](=O)[O-])c2O)c2c(C)n(C)n(-c3ccccc3)c2=O)c(=O)n(-c2ccccc2)n1C,-4.6,-1.0,-13.2,-2.3,3.9,1.7,.,.
COC(=O)CC1c2ccccc2S(=O)(=O)N1C(C)C (stereo not drawn),.,.,.,.,2.5,7.1,.,.
O=C1NCC(Cc2ccccc2)N(CCc2cccc(F)c2)C1=O (stereo not drawn),.,.,.,.,0.2,2.2,.,.
COc1cc(NC(=O)C2CCN(S(=O)(=O)c3ccc(Cl)cc3)CC2)ccc1-n1cnnn1,27.1*,-0.8,5.2,-4.9,-0.2,8.0,20.8,14.7*
